Source: PubChem (National Center for Advancing Translational Sciences (NCATS))
In the library only some 1.3% were active in any assay of this set; here they are far more common.
KCNH2 WT inh = inhibitors of human wildtype KCNH2 potassium channel. activity change, % at 1.84 µM. Q12809. 340,000 compounds, 0.37% hits. U2OS, BacMam KCNH2, thallium flux FluxOr; hits give low values;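 active = maximum activity change below -70%; inconclusive = maximum activity change between -70% and -50%; inactive = maximum activity change above -50%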; note: % is set by controls: 0 for no effect and ±100 for the full control effect
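U2OS cells transduced with wild-type KCNH2 virus are loaded with FluxOr dye for 45 min, and thallium flux is measured in kinetic reads before and after stimulation buffer. Rate constants are normalized to DMSO controls.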
TRPV1 ag = activates the human vanilloid receptor TRPV1 | 320,000 compounds, 0.19% hits | TRPV1-expressing cells, Fluo-8 calcium influx, agonist mode | activation, % at 8.33 µM | AID 540275; in the data active = activation above about 80%; inconclusive = between about 30% and that limit; note: 0% is about no effect
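Cells expressing TRPV1 were dye-loaded with Fluo-8 and read kinetically: 10 s baseline, 3 min after compound (agonist portion), then 2 min after EC20 capsaicin (allosteric enhancer portion). Calcium-bound dye fluorescence at 480/520 nm.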
TRPML1 blocker = inhibitors of human TRPML1 channel; Q9GZU1; 390,000 compounds, 0.02% hits; TRPML1-inducible cells, Ca2+ dye fluorescence, FDSS; hits give low values; inhibition of EC80 agonist-evoked calcium signal; activity change, negative = inhibition, % (no concentration beside the values); in the data active = activity change below about -50%; inconclusive = between about -30% and that limit;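 note: stimulus is agonist 54-4 at its EC80 concentration; % is set by controls: 0 for no effect and ±100 for the full control effect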
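Tet-induced TRPML1-DL cells loaded with Ca8 no-wash calcium dye were read kinetically on FDSS. Compound addition was followed by EC80 agonist 54-4 (4 uM final); inhibition was read over 110 s.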
KCNH2 3.1 inh = inhibitors of human KCNH2 3.1 potassium channel isoform; U2OS KCNH2 3.1, thallium flux FluxOr; hits give low values; activity change, % (tested at about 1.8 µM); 340,000 compounds, 0.95% hits; AID 720553;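 active = maximum activity change below -70%; inconclusive = maximum activity change from -70% to -50%; inactive = maximum activity change above -50%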;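 note: thallium influx rate constant from kinetic fluorescence after stimulation buffer; % is set by controls: 0 for no effect and ±100 for the full control effect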
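U2OS cells transduced with KCNH2 3.1 mutant virus (1.77 x 10^8 /mL, 4 h), plated overnight at 37 C, loaded 45 min with FluxOr dye plus Red40 quencher. Thallium flux rate constant from kinetic reads after stimulation buffer, normalised to controls.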
TRPV1 potentiator = human TRPV1 potentiation | Q8NER1 | TRPV1-expressing cells, Fluo-8 calcium influx, capsaicin EC20 potentiation | potentiation, % at 8.33 µM | 320,000 compounds, 0.02% hits | AID 540277; in the data active = potentiation above about 80%; inconclusive = between about 30% and that limit; note: 0% is about no effect
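Cells expressing TRPV1 were dye-loaded with Fluo-8 and read kinetically: 10 s baseline, 3 min after compound (agonist portion), then 2 min after EC20 capsaicin (allosteric enhancer portion). Calcium-bound dye fluorescence at 480/520 nm.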
TRPML1 agonist = activates the human TRPML1 channel; Q9GZU1; TRPML1-expressing cells, Ca2+ dye fluorescence, FDSS; activation, % (test concentration not listed); 410,000 compounds, 0.12% hits; in the data active = activation above about 50%; inconclusive = mostly about 30% to 49%; note: 0% is about no effect
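Cells: TRPML1-DL, 1X Tet inducer, ~16 h at 37 degrees C/5% CO2. Dye: ABD Ca8 no-wash + quencher, 45-90 min RT. Read: 10 s baseline, compound add, 110 s agonist phase; 54-4 EC80 (4uM final), 110 s antagonist phase.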
Active calls of the source: *; ? = inconclusive; · = no result given.

SMILES	KCNH2 WT inh	TRPV1 ag	TRPML1 blocker	KCNH2 3.1 inh	TRPV1 potentiator	TRPML1 agonist
COc1ccc(CC(C)NCCC(c2ccccc2)c2ccccc2)cc1 (centres undefined)	-96*	3	·	-101*	4	·
Cc1cc(OCC(=O)NC2CCS(=O)(=O)C2)c2c3c(c(=O)oc2c1)CCC3 (centres undefined)	-250*	-1	-3	-1	-8	-1
COC(=O)C1=C(c2ccc(C(C)=O)cc2)C[C@@H]2CC[C@H]1N2C(=O)N1CCC(C)CC1	15	?	-17	9	-22	2
Cc1cc(/C=C/c2ccnc3ccccc23)ccc1N(CCCl)CCCl	·	·	·	·	·	0
COc1cc(CN2C(=O)NC(=O)C3(Cc4cc(C)ccc4N(C)C3)C2=O)cc(OC)c1 (centres undefined)	-5	-1	-7	-3	3	0
COc1ccc2c(c1)CC1(CN2C)C(=O)NC(=O)N(CCc2ccccc2)C1=O (centres undefined)	1	2	-2	-95*	-5	-1
CCOCCCn1c(N)c(C(=O)Nc2sc3c(c2C(=O)OC)CCCC3)c2nc3ccccc3nc21	16	0	-14	2	?	1
COc1ccc(CN2CCCC(C(=O)c3ccc(Cl)cc3)C2)c(O)c1 (centres undefined)	-31	-1	·	-72*	5	·
Cc1ccsc1C(=O)C1CCCN(Cc2cccc(-n3cccn3)c2)C1 (centres undefined)	5	-6	-18	-20	5	1
CCOC(=O)c1c(NC(=O)c2c(N)n(CCCOC)c3nc4ccccc4nc23)sc2c1CCCC2	4	1	12	-71*	-4	0
c1ccc(CCN2CCCCC2)cc1	·	·	·	·	·	0
CCN1/C(=C\C=C\C2=[N+](CC)c3ccccc3C2(C)C)C(C)(C)c2ccccc21	-208*	?	6	?	8	1
Cc1c(C(c2ccc(Br)cc2)c2c(O)c3ccccc3oc2=O)c(=O)n(-c2ccccc2)n1C (centres undefined)	-4	1	14	8	14	1
Cc1ccsc1C(=O)C1CCCN(Cc2ccc(-n3cccn3)cc2)C1 (centres undefined)	39	7	·	-72*	2	·
COc1cc(/C=C/c2nc3ccccc3c(=O)n2-c2ccc(Br)c(C)c2)ccc1O	·	·	25	·	·	1
O=C(c1ccc(Cl)cc1)C1CCCN(Cc2cccc3ncccc23)C1 (centres undefined)	34	-4	39	-5	10	3
COC(=O)C1=C(c2ccc(F)cc2OCc2ccccc2)C[C@@H]2CC[C@H]1N2C(=O)NCCOc1ccc(OC)cc1	2	5	66	-87*	0	1
CCOc1ccc(CN(CCc2ccc3c(c2)OCO3)Cc2cc(OC)ccc2O)cc1	·	·	-6	·	·	1
CS(=O)(=O)c1ccc(C2=C(CNC(=O)c3ccncc3)[C@H]3CC[C@@H](C2)N3Cc2ccccc2)cc1	?	·	-4	-91*	·	0
CCOC(=O)c1ccc(N2C(=O)CC(N3CC=C(c4ccc(F)cc4)CC3)C2=O)cc1 (centres undefined)	-3	-7	-4	13	8	0
Cc1c(C(c2ccc(Cl)cc2Cl)c2c(O)c3ccccc3oc2=O)c(=O)n(-c2ccccc2)n1C (centres undefined)	-3	-4	22	-6	82*	1
CCOC(=O)[C@]12Cc3cc(OC)ccc3[C@H]1N(Cc1ccccc1)C(=O)c1ccccc12	-4	·	12	8	·	0
CCOC(=O)[C@]12Cc3cc(C)ccc3[C@H]1N(Cc1ccccc1)C(=O)c1ccccc12	-3	·	2	-72*	·	4
Cc1ncoc1C(=O)NCC1=C(c2ccc(S(C)(=O)=O)cc2)C[C@@H]2CC[C@H]1N2Cc1ccco1	-6	·	9	-36	·	0
Cc1cc(OCC(=O)NCC2CCC(C(=O)O)CC2)c2c3c(c(=O)oc2c1)CCC3 (centres undefined)	1	0	·	1	-12	·
SMILES	KCNH2 WT inh	TRPV1 ag	TRPML1 blocker	KCNH2 3.1 inh	TRPV1 potentiator	TRPML1 agonist
O=C(c1ccc(Cl)cc1)C1CCCN(Cc2cccc3cccnc23)C1 (centres undefined)	-71*	4	-6	-99*	?	0
O=C(Oc1ccc([N+](=O)[O-])cc1)N1CCN(/[N+]([O-])=N/Oc2ccc([N+](=O)[O-])cc2[N+](=O)[O-])CC1	·	·	-26	·	·	1
COC(=O)C1=C(c2ccc(C(C)=O)cc2)C[C@@H]2CC[C@H]1N2C(=O)N1CCC(O)(c2ccc(Cl)cc2)CC1	-115*	0	18	-88*	-7	0
CS(=O)(=O)c1ccc(C2=C(CNC(=O)c3cccs3)[C@H]3CC[C@@H](C2)N3CCOc2ccccc2)cc1	-103*	·	·	-94*	·	·
CCOC(=O)c1cccc(C2=C(CNC(C)=O)[C@H]3CC[C@@H](C2)N3Cc2ccccc2)c1	23	·	-5	-3	·	0
Cc1ccc(S(=O)(=O)N2CN3CCN(C3)C2)cc1	-131*	-1	-18	-134*	1	0
CS(=O)(=O)c1ccc(C2=C(CNC(=O)c3nccs3)[C@H]3CC[C@@H](C2)N3CCOc2ccccc2)cc1	?	·	-10	-78*	·	0
O=C(NCC1=C(c2cccc3ccccc23)C[C@@H]2CC[C@H]1N2Cc1ccco1)c1ccncc1	11	·	-7	-4	·	-1
NC(=O)c1ccc(OCCC(O)N2CC=C(c3ccc(F)cc3)CC2)cc1 (centres undefined)	72	9	6	-73*	-1	0
COC(=O)C1=C(c2ccccc2OCc2ccccc2)C[C@@H]2CC[C@H]1N2C(=O)NCc1ccc(N(C)C)cc1	-13	?	-4	-116*	-7	1
O=C(NCC1=C(c2cccc3ccccc23)C[C@@H]2CC[C@H]1N2Cc1ccco1)c1cccs1	?	·	·	-109*	·	·
CCCCCCCCC(=O)NCc1ccc(O)c(OC)c1	30	105*	-5	1	4	2
CCOC(=O)c1cccc(C2=C(CNC(=O)c3ccc([N+](=O)[O-])cc3)[C@H]3CC[C@@H](C2)N3Cc2ccccc2)c1	-76*	·	·	-113*	·	·
COc1cccc(C(=O)C2CCCN(Cc3ccc(F)cc3)C2)c1 (centres undefined)	18	27	20	-33	-22	1
Cc1cccc(-n2c(/C=C/c3c[nH]c4ccccc34)nc3ccccc3c2=O)c1	·	·	59	·	·	1
